Inconclusive results are not listed. Unmarked numbers belong to inactive results. Calls of active or inactive are those of the source. The call rests on the fitted dose curve; in most records, active means well fitted inhibition curve with a large enough effect; inconclusive means small, poorly fitted or top-dose-only effect; inactive means flat fitted curve, though single readings scatter.
Columns and labels:
[1] = test system: CRL-7250; assay: Cytotoxic Profiling of Annotated Libraries Using Quantitative High-Throughput Screening (AID 1296008); details: Five cell lines viability, CellTiter-Glo ATP luminescence, 48-72 h; max response: stronger effect = lower value
In short: (§1)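 Cells exposed to compounds for 48 or 72 hr at 37 degrees Celsius. Viability read as ATP-coupled luminescence with CellTiter-Glo after 10 min at room temperature.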

[2] = test system: HEK293; assay: as above; details: Five cell lines viability, CellTiter-Glo ATP luminescence, 48-72 h; max response: stronger effect = lower value
In short: as §1

[3] = test system: HaCat; assay: as above; details: Five cell lines viability, CellTiter-Glo ATP luminescence, 48-72 h; max response: stronger effect = lower value
In short: as §1

[4] = test system: KB-3-1; assay: as above; details: Five cell lines viability, CellTiter-Glo ATP luminescence, 48-72 h; max response: stronger effect = lower value
In short: as §1

[5] = test system: NIH3T3; assay: as above; details: Five cell lines viability, CellTiter-Glo ATP luminescence, 48-72 h; max response: stronger effect = lower value
In short: as §1

[6] = test system: HACAT; assay: qHTS assay to identify novel small-molecules to repurpose for Merkel cell carcinoma treatment (AID 1296009); details: MCC and control cell lines, CellTiter-Glo viability, 72 h; at 44.8 µM (top of the series) unless noted
In short: (§2)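 Cells were treated for 72 hr at 37 degree celsius with compounds in 8- or 11-point dose response. Viability was read by CellTiter-Glo luminescence, normalized to no-cell (cytotoxicity) and DMSO controls.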

[7] = test system: MCC-13; assay: as above; details: MCC and control cell lines, CellTiter-Glo viability, 72 h; series mostly up to 46 µM
In short: as §2

[8] = test system: HEK293T; assay: as above; details: MCC and control cell lines, CellTiter-Glo viability, 72 h; series mostly up to 44.8 µM
In short: as §2
Further: nearly all actives have a fitted effect of over 60% in size.
On the % scale 0 is the no-effect control and ±100 the full control effect; potency means the concentration at half of the fitted maximal effect.

NC(=O)c1ncn([C@@H]2O[C@H](CO)[C@@H](O)[C@@H]2O)c1N
max response [1]: -3.14% | max response [2]: 2.62% | outcome [3]: inactive | max response [4]: 1.9% | outcome [5]: inactive | outcome [6]: inactive | Potency [7]: inactive

O=C(O)[C@H](CC(=O)N1C[C@@H]2CCCC[C@H]2C1)Cc1ccccc1
outcome [1]: inactive | max response [2]: -4.31% | outcome [3]: inactive | max response [4]: 2.32% | outcome [5]: inactive | outcome [6]: inactive | Potency [7]: inactive

C[C@H](CCC(=O)O)[C@H]1CC[C@H]2[C@@H]3[C@H](O)C[C@@H]4C[C@H](O)CC[C@]4(C)[C@@H]3CC[C@]12C
max response [1]: 2.36% | max response [2]: -7.11% | outcome [3]: inactive | max response [4]: 1.89% | outcome [5]: inactive | outcome [6]: inactive | Potency [7]: inactive

C[C@@H]1C(=O)O[C@H]2CC34[C@H]5C[C@@H](C(C)(C)C)C36[C@H](OC(=O)[C@@H]6O)O[C@@]4(C(=O)O5)[C@]21O (some centres undefined)
outcome [1]: inactive | max response [2]: 3.06% | outcome [3]: inactive | max response [4]: 2.09% | outcome [5]: inactive | outcome [6]: inactive | Potency [7]: inactive

CC[C@H](CC[C@@H](C)[C@H]1CC[C@H]2[C@@H]3CC=C4C[C@@H](O)CC[C@]4(C)[C@@H]3CC[C@]12C)C(C)C
max response [1]: -0.624% | max response [2]: -8.75% | max response [3]: 4.34% | max response [4]: -7.92% | max response [5]: 4.37% | Potency [7]: inactive

CC(C)N(CC[C@H](c1ccccc1)c1cc(CO)ccc1O)C(C)C
outcome [1]: inactive | max response [2]: 0.962% | max response [3]: -1.81% | outcome [4]: inactive | outcome [5]: inactive | Potency [7]: inactive

C[C@H]1O[C@H](O[C@H]2[C@H](O)[C@@H](O)[C@@H](O[C@H]3[C@H](O)[C@@H](O)C(O)O[C@H]3CO)O[C@H]2CO)[C@H](O)[C@@H](O)[C@H]1N[C@H]1C=C(CO)[C@@H](O)[C@H](O)[C@@H]1O (some centres undefined)
max response [1]: 1.59% | Potency [2]: 9.35 µM (active) | max response [3]: -16.9% | max response [4]: 4.29% | max response [5]: -1.18% | Potency [7]: inactive

Cc1cc(O)c2c(c1)C(=O)c1cccc(O)c1C2=O
outcome [1]: inactive | outcome [2]: inactive | max response [3]: -2.05% | max response [4]: 4.24% | max response [5]: 4.67% | Potency [8]: inactive | Potency [7]: inactive

CON=C(C(=O)N[C@@H]1C(=O)N2C(C(=O)O)=C(CSC(=O)c3ccco3)CS[C@H]12)c1csc(N)n1
max response [1]: 4.77% | outcome [2]: inactive | max response [3]: 1.07% | outcome [4]: inactive | max response [5]: -6.35% | Potency [8]: inactive | Potency [7]: inactive

O=C(C=Cc1ccc(CN(CCO)CCc2c[nH]c3ccccc23)cc1)NO
Potency [1]: 833 nM (active) | Potency [2]: 0.372 µM (active) | Potency [3]: 526 nM (active) | Potency [4]: 264 nM (active) | Potency [5]: 1.05 µM (active) | Potency [7]: 1.66 µM (active)

CC(=O)OC[C@@H]1O[C@@H](n2ccc(=O)[nH]c2=O)[C@H](OC(C)=O)[C@H]1OC(C)=O
max response [1]: -3.38% | max response [2]: -0.274% | max response [3]: -10.5% | max response [4]: -0.144% | max response [5]: -12.5% | Potency [7]: inactive

Cc1onc(-c2ccccc2)c1C(=O)N[C@@H]1C(=O)N2[C@@H](C(=O)O)C(C)(C)S[C@@H]12
max response [1]: -3.26% | max response [2]: -0.866% | max response [3]: -5.57% | max response [4]: 3.95% | max response [5]: -2.28% | Potency [7]: inactive

CCOC(=O)C=C[C@H](C[C@@H]1CCNC1=O)NC(=O)[C@@H](CC(=O)[C@@H](NC(=O)c1cc(C)on1)C(C)C)Cc1ccc(F)cc1
max response [1]: -2.35% | max response [2]: -0.69% | max response [3]: -7.58% | max response [4]: 4.76% | max response [5]: 0.598% | Potency [7]: inactive

CCC[C@H]1C[C@H](C(=O)N[C@@H]([C@@H]2O[C@@H](SC)[C@@H](O)[C@@H](O)[C@@H]2O)[C@H](C)Cl)N(C)C1
max response [1]: -6.31% | max response [2]: -2.02% | max response [3]: -10.7% | max response [4]: 0.31% | max response [5]: -6.56% | Potency [7]: inactive

COc1ccnc2[nH]cc(C(=O)C(=O)N3CCN(C(=O)c4ccccc4)C[C@@H]3C)c12
max response [1]: -9.05% | max response [2]: -2.26% | max response [3]: -2.32% | max response [4]: 3.92% | max response [5]: -11.5% | Potency [7]: inactive

CC(C)C[C@H](NC(=O)CNC(=O)c1cc(Cl)ccc1Cl)B1OC(=O)CC(CC(=O)O)(C(=O)O)O1 (some centres undefined)
Potency [1]: 1320 nM (active) | Potency [2]: 0.469 µM (active) | Potency [3]: 4180 nM (active) | Potency [4]: 1050 nM (active) | Potency [5]: 0.833 µM (active) | Potency [7]: 1.18 µM (active)

c1cc(CN2CCCNCCNCCCNCC2)ccc1CN1CCCNCCNCCCNCC1
max response [1]: -0.856% | outcome [2]: inactive | max response [3]: -12.9% | max response [4]: -8.95% | max response [5]: -1.27% | Potency [8]: inactive | Potency [7]: inactive

COc1ccc(Nc2nccc(NCCO)n2)cc1
max response [1]: 1.05% | max response [2]: -0.619% | max response [3]: 0.234% | max response [4]: -27.2% | max response [5]: 1.01% | Potency [7]: inactive

CC(=O)N[C@H]1[C@@H]([C@H](O)[C@H](O)CO)OC(C(=O)O)=C[C@@H]1N=C(N)N
max response [1]: -3% | max response [2]: 2.95% | max response [3]: -9.9% | outcome [4]: inactive | max response [5]: 3.71% | Potency [7]: inactive

COc1cc(N2CCC(C(N)=O)CC2)ccc1Nc1nc(N)c(Cl)c(Nc2ccccc2S(=O)(=O)C(C)C)n1
outcome [1]: inactive | Potency [2]: 1.48 µM (active) | max response [3]: -18.3% | max response [4]: 2.09% | Potency [5]: 3.72 µM (active) | Potency [7]: inactive

N#CNC(=NCCCCCCOc1ccc(Cl)cc1)Nc1ccncc1
max response [1]: -103% | max response [2]: -111% | Potency [3]: 20.9 nM (active) | Potency [4]: 3.7 nM (active) | Potency [5]: 0.296 µM (active) | Potency [7]: 0.0372 µM (active)

CN[C@H]1[C@@H](O)[C@@H]2O[C@@H]3O[C@H](C)CC(=O)[C@]3(O)O[C@@H]2[C@@H](NC)[C@H]1O
max response [1]: 4.26% | max response [2]: -3.13% | max response [3]: -0.114% | outcome [4]: inactive | max response [5]: 4.68% | Potency [7]: inactive

Reference: PubChem BioAssay (NCATS)
